Laboratory results published in PubChem BioAssay AID560 (The Scripps Research Institute Molecular Screening Center, 2006).
Among all 65,000 compounds or so, about 980 (1.5%) were called active.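 How the source made its calls: active means activation above the mean of all tested compounds plus 3 SD (cut at about 49% in these data); inactive means the rest.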 What follows is part of a selection rich in actives, with near analogues and random picks from the rest.

biological target: Nuclear receptor ROR-alpha (Homo sapiens) (UniProt P35398); assay: RORA ligand-binding domain transcriptional activation – cell-based, luminescence, primary screen (AID 560); conditions: CHO-K1 Gal4-RORA LBD luciferase reporter, at 10 µM, hits give high values, percent increase over mock-subtracted basal signal;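 further: 0% = DMSO-treated RORA cells and 100% = added signal equal to DMSO minus mock-transfected cells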
Sequence (P35398 whole entry, looked up, the tested form may be a part): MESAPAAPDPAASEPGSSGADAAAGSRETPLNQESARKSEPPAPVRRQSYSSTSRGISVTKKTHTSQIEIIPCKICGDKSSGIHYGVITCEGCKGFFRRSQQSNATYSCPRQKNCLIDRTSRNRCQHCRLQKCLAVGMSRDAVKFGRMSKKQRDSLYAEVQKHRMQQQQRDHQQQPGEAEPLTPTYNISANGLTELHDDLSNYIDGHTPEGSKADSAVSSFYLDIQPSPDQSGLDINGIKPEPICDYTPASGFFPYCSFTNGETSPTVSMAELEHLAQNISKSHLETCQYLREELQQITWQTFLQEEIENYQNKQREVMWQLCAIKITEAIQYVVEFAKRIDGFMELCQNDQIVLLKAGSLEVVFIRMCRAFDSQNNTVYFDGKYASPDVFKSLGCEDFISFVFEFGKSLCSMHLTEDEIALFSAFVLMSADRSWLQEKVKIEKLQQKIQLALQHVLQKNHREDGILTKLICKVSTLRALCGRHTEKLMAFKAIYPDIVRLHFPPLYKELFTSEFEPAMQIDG

Structure (SMILES) | activation
O=C(Nc1ccc(-c2nnc(-c3ccccc3)o2)cc1)C1CCCO1 (centres undefined) | 32.9% (inactive)
COc1ccc(C2C(C(=O)Nc3ccccc3OC)=C(C)Nc3nnnn32)c(OC)c1 (centres undefined) | 7.2% (inactive)
Cc1cc2nc(-c3ccc(NC(=O)c4cccnc4)cc3)oc2cc1C | 71.6% (active)
CC(C)C(c1nnnn1CCc1ccccc1)N1CCN(C(=O)c2ccco2)CC1 (centres undefined) | -9% (inactive)
O=c1oc2cc(O)ccc2cc1-c1ccc(F)cc1 | 61.8% (active)
Cc1cc(NC(=O)c2cc(-c3cccs3)on2)nn1Cc1ccc(Cl)cc1 | 27.5% (inactive)
CC(=O)N1CCN(c2ccc(NCc3ccc(C(C)C)cc3)cc2)CC1 | -17.3% (inactive)
CCOC(=O)c1c(C)c(C(=O)NCCc2ccc(S(N)(=O)=O)cc2)c(C)n1CC | 17.3% (inactive)
O=C(NCCCN1CCCCCC1)c1ccc(N2CCCC2=O)cc1 | -16.9% (inactive)
O=C(NC12CC3CC(CC(C3)C1)C2)N1CCCC(CO)C1 (centres undefined) | -9.5% (inactive)
O=C(CSCc1cccs1)N1CCCC1 | 22.9% (inactive)
c1ccc2c(c1)OCC(CNc1ncnc3nc[nH]c13)O2 (centres undefined) | 20.1% (inactive)
Cc1ccc(-n2c(SCC(=O)Nc3ccc4c(c3)OCO4)nnc2-c2ccoc2C)cc1 | -1.7% (inactive)
Oc1ccc2nc(Cc3ccccc3)[nH]c2c1 | 2.5% (inactive)
N#Cc1nc(-c2ccc(OCc3ccccc3)cc2)oc1NCCCN1CCOCC1 | 17% (inactive)
O=C(COc1ccccc1)N1CCc2ccccc2C1 | 18.5% (inactive)
CC(=NCC1CCCO1)c1c(O)[nH]c(=O)[nH]c1=O (centres undefined) | 2.9% (inactive)
C#CCN1C(=O)C(O)(CC(=O)c2cc(OC)ccc2OC)c2ccccc21 (centres undefined) | -9.4% (inactive)
Cc1noc(NS(=O)(=O)c2ccc(NC(=O)C34CCC(CC3)C4)cc2)c1C | 11.6% (inactive)
CCC(=O)NC(=Nc1nc2ccccc2s1)NC(=O)CC | 48.7% (active)
O=C(COC(=O)C12CC3CC(CC(C3)C1)C2)NCc1ccco1 | -21.1% (inactive)
O=C1CCCC2=C1C(c1cccs1)n1nc(SCc3ccccc3)nc1N2 (centres undefined) | -13.1% (inactive)
COCCNC(=O)CN1C(=O)CSc2ncccc21 | 18.9% (inactive)
CC(C)(C)c1ccc(C(=O)CSc2ncn[nH]2)cc1 | 54.2% (active)
COc1ccc(-c2cc3ccc(OCc4nn[nH]n4)cc3oc2=O)cc1 | -23.3% (inactive)
CC(=O)c1c(N)n(C)c(=O)n(C)c1=O | -5.2% (inactive)

Structure (SMILES) | activation
Cn1c(=O)n(CCc2ccccc2)c(=O)c2c1nc1n2CCCN1c1ccccc1 | 8.2% (inactive)
COCc1nc2ccccc2n1Cc1ccccc1Br | -6.2% (inactive)
COc1ccc(N2CCN(C(=O)CSc3ncnc4c3cnn4-c3ccc(OC)cc3)CC2)cc1 | -12.8% (inactive)
N#C/C(=C1\CCCN1)c1nc(-c2ccccc2)cs1 | 6.4% (inactive)
COc1ccc(Nc2oc(-c3ccccc3Cl)nc2C#N)cc1 | 98.6% (active)
CCn1c(CSc2ncccn2)nnc1SCC(=O)N1c2ccccc2CC1C (centres undefined) | -7.8% (inactive)
COCCCNC(=O)Cn1cc(C(=O)C2CC2)c2ccccc21 | 7.7% (inactive)
CC1CCC(NC(=O)c2ccc(N3CCCC3=O)cc2)CC1 (centres undefined) | 61.7% (active)
COC(=O)c1cccc(NC(=O)CN2CCC(NC(=O)c3cc(OC)c(OC)c(OC)c3)CC2)c1 | 17.2% (inactive)
Cn1nnc(NC(=O)CSc2ncn[nH]2)n1 | -7.4% (inactive)
Cn1c(=NC(=O)C2CC2)sc2cc(F)cc(F)c21 | 27.7% (inactive)
COc1ccc(-c2nc(-c3ccccc3)no2)c(OC)c1 | -78.4% (inactive)
Cc1cccc(-n2ncc3c(N4CCc5ccccc54)ncnc32)c1 | 2% (inactive)
COc1cc(OC)c(C(=O)Nc2ccc(N(C)C)cc2)cc1OC | 58.1% (active)
O=C(Nc1ccc(Cl)cc1)c1ccsn1 | 59.5% (active)
O=C(NCCN1CCOCC1)[C@H](Cc1ccccc1)N1C(=O)c2ccccc2C1=O | 3.1% (inactive)
Cc1cc(NC(=O)c2cnn3cccnc23)n(-c2ccccc2)n1 | 10% (inactive)
Cc1ccccc1-c1nnn(CC(=O)c2ccc(S(=O)(=O)N3CCCC3)cc2)n1 | -9.2% (inactive)
COc1cccc2sc(Nc3nc(C)c(C(C)=O)s3)nc12 | 39.6% (inactive)
O=C(Nc1ncccn1)c1cccs1 | -6.7% (inactive)
C=CCSc1nc2ccccc2[nH]1 | 6.3% (inactive)
CCOc1ccc(-c2nnc(-c3ccco3)o2)cc1 | -31.6% (inactive)
O=C(Nc1ccc(Cl)cn1)Nc1cccs1 | 42.6% (inactive)
COc1cccc(C(=O)c2cc3ccc(O)cc3oc2=O)c1 | 0.2% (inactive)
O=C(CSc1nnc(-c2cccs2)n1-c1ccccc1)NCc1ccco1 | 11.1% (inactive)
COc1ccc(-n2c(SC)nc(O)cc2=O)cc1 | -8.4% (inactive)

Structure (SMILES) | activation
CCC(CC)c1nnc(NS(=O)(=O)Cc2ccccc2)s1 | -5.9% (inactive)
CCS(=O)(=O)n1nc(-c2ccc(OC)cc2)nc1SC | 52.4% (active)
Cc1cc(C)c2c(c1)cc(C)c1nnc(SCC(=O)Nc3cc(C)on3)n12 | 44.5% (inactive)
O=C(O)C1CCCCC1C(=O)Nc1ccc(Cl)cc1 (centres undefined) | -6.2% (inactive)
O=C(Nc1cccc(Cl)c1)OCc1ccccn1 | 69.9% (active)
CCN(CC)S(=O)(=O)c1cc(C(=O)Nc2ccccn2)ccc1C | 59.6% (active)
O=C(Nc1ccc(-c2nnc(-c3ccccc3)o2)cc1)c1ccc(Br)o1 | 9.1% (inactive)
CCN(C(=O)CSc1ncn[nH]1)c1cccc2ccccc12 | -6.5% (inactive)
O=S(=O)(c1cccs1)N1CCc2ccccc2C1 | -7.5% (inactive)
COc1ccc(-n2ncc3c(N4CCCc5ccccc54)ncnc32)cc1 | 50.2% (active)
C=CCn1c(=S)[nH]c2nc3c(cc2c1=O)COC(C)(C)C3 | -9.2% (inactive)
CC(C)c1ccc(NC(=O)NC2CCCCC2)cc1 | 85.1% (active)
CCCn1c(=O)c(-c2ccccc2)c(O)c2ccccc21 | 5.6% (inactive)
CCCCOc1ccc(-c2ncc(C(=O)OCC)c(N)n2)cc1 | 59.3% (active)
COC(=O)c1c(NC(=O)c2cccs2)sc2c1CCCC2 | 19.4% (inactive)
O=c1/c(=C/c2ccc(CNS(=O)(=O)c3ccccc3)o2)sc2n1CCN=2 | -17.5% (inactive)
CN(Cc1ccccc1)Cc1ccccc1F | 5.2% (inactive)
CC(C)NS(=O)(=O)c1ccc(NC(=O)c2cccnc2)cc1 | 25.4% (inactive)
COc1ccccc1NC(=O)c1ccc(C)s1 | 48.9% (active)
Brc1ccc(Nc2c3c(nc4ncnn24)CCC3)cc1 | -16.4% (inactive)
CCOC(=O)c1csc(NC(=O)c2ccc(S(=O)(=O)N3CCCC3)cc2)n1 | 8.6% (inactive)
CC1CCN(c2oc(-c3ccccc3F)nc2C#N)CC1 | 29% (inactive)
O=C(c1cc(-c2ccccc2O)on1)N1CCCC1 | 18.2% (inactive)
C#CC(C)(C)NC(=O)CSc1nc2c(c(=O)n(C)c(=O)n2C)n1CCCC | 5% (inactive)
CC(=O)N1CC2(C)CN(C(C)=O)CC(C)(C1)C2=O | -2% (inactive)
CC(=O)Nc1cccc(-c2cnc3ccccc3n2)c1 | 72.9% (active)

Structure (SMILES) | activation
CCOCCCNS(=O)(=O)Cc1ccccc1 | -16.2% (inactive)
COc1ccc(N2C(=O)C3CCCN3C2c2cccc(OC)c2)cc1 (centres undefined) | -2.9% (inactive)
O=C(CN1CCN(c2ccccn2)CC1)NCc1cccs1 | 1.8% (inactive)
O=C(c1cccs1)N1CCN(C(=O)N2CCOCC2)CC1 | 8.8% (inactive)
Cc1ccc(-c2noc(CN3CCN(Cc4ccccc4)CC3)n2)cc1 | -1.1% (inactive)
Cc1cc(C(=O)OCC(=O)NCc2ccco2)c(C)n1-c1ccccc1 | 61.4% (active)
CC(=O)Oc1ccc(C(=O)Nc2nccs2)cc1 | 61% (active)
O=C(CCCn1c(SCC(=O)c2ccc(F)cc2)nc2ccccc2c1=O)NCc1ccco1 | 40.5% (inactive)
COC(=O)c1sc(NC(=O)c2ccc(OC)cc2OC)nc1C | -38.1% (inactive)
COc1ccc(C(=O)Nc2ccc3c(c2)OCO3)cc1OC | 69.8% (active)
c1ccc2c(NCC3CCCO3)nc(-c3ccncc3)nc2c1 (centres undefined) | -11.3% (inactive)
Cc1ccc(C)c(NC(=O)C2CCCN2C(=O)OC(C)(C)C)c1 (centres undefined) | -9% (inactive)
O=C(CN1C(=O)C2C3C=CC(C3)C2C1=O)NCCc1ccccc1Cl (centres undefined) | 0.8% (inactive)
O=C(CS(=O)(=O)Cc1ccccc1)NCC1CCCO1 (centres undefined) | 11.4% (inactive)
COc1cc(OC)c(C(=O)NC2CCCCCC2)cc1OC | -17% (inactive)
CCCCSc1nnc(-c2ccc(C)cc2)o1 | 23.4% (inactive)
Cc1ccnc(NC(=O)c2ccc(NC(=O)c3ccco3)cc2)c1 | 29.2% (inactive)
Cc1ccsc1-c1nc(CSCC(=O)NCCN2CCCC2)c(C)o1 | 4.3% (inactive)
CC(=O)N1CSCC1C(=O)O (centres undefined) | 15.8% (inactive)
COc1ccccc1-c1cc(C(=O)N2CCCCC2)no1 | 56.5% (active)
O=C(NCc1ccccn1)Nc1ccc(F)cc1 | 28.4% (inactive)
COc1ccc(-c2nc(SCC(=O)N3CCOCC3)n[nH]2)cc1 | 8.1% (inactive)
O=C(O)CSCc1nc2ccccc2s1 | 18.2% (inactive)
CCCCOc1ccc(NC(=O)CSCC(=O)OCC)cc1 | -11.3% (inactive)
COc1cccc(CNC(=O)C2CCN(S(=O)(=O)c3cccc4cccnc34)CC2)c1 | -6.7% (inactive)
CCOC(=O)NCc1ccc2c(c1)OCO2 | -14.5% (inactive)
